In the library only some 19% were active in any assay of this set; here they are far more common.
DT40 TDP1 CPT: qHTS for Inhibitors of human tyrosyl-DNA phosphodiesterase 1 (TDP1): qHTS in cells in presence of CPT. chicken DT40 Tdp1-/-;hTDP1 cells + 20 nM CPT, ATP luminescence, 48 h. Potency, µM (doses to about 46.2 µM), for inactives: at the top dose activity change, negative = growth inhibition, hits mostly inhibitors. 420,000 compounds, 12% hits; note: potency is the fitted concentration of half-maximal effect; nearly all actives have a fitted effect of over 55% in size
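Chicken DT40 Tdp1-/- cells complemented with human TDP1, 400 cells/well, exposed to compounds plus 20 nM camptothecin for at least 48 h at 37 C; viability read as ATP content by CellTiter-Glo luminescence.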
HT1080-NT tox: qHTS for induction of synthetic lethality in tumor cells producing 2HG: qHTS for the HT-1080-NT fibrosarcoma cell line; HT-1080-NT fibrosarcoma viability, CellTiter-Glo ATP luminescence, 48 h; Potency, µM (highest dose often 46.1 µM), for inactives: at the highest dose activity, negative = less viability, hits mostly cytotoxic; 360,000 compounds, 1.6% hits; AID 686970, 2013;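 note: NT is the 2HG producing partner of a matched IDH1 knockdown line; potency is the fitted concentration of half-maximal effect; 0% = DMSO-treated cells and -100% = media-only wells without cells; nearly all actives have a fitted effect of over 55% in size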
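HT-1080-NT fibrosarcoma cells (2HG-overproducing), 750 cells/well in RPMI with 5% FBS, dosed after 2 h and incubated 48 h at 37C. CellTiter-Glo luminescence normalized to DMSO and no-cell wells; concentration-response curves fitted and classed.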
HT1080 IDH1KD tx: qHTS for induction of synthetic lethality in tumor cells producing 2HG: qHTS for the HT-1080-IDH1KD cell line. HT-1080 IDH1 knockdown viability, ATP luminescence, 48 h. Potency, µM (titrated, usually from 46.1 µM), for the others: top-dose activity, negative = toxicity, hits mostly cytotoxic. 360,000 compounds, 2% hits;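 note: potency is the fitted concentration of half-maximal effect; 0% = DMSO wells and -100% = cell-free medium wells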
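Cytotoxicity counter-line: IDH1KD HT-1080, 48 h, CellTiter-Glo. Curves classed by r2, magnitude and activity.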
TDP1 cell noCPT: qHTS for Inhibitors of human tyrosyl-DNA phosphodiesterase 1 (TDP1): qHTS in cells in absence of CPT | DT40 Tdp1-/- hTDP1 cells, no CPT, ATP luminescence, 48 h | 420,000 compounds, 15% hits | Potency, µM (doses to about 46.2 µM), inactives show at the top dose activity change, negative = growth inhibition, most hits filed as inhibitors | AID 686978, 2013; note: potency is the fitted concentration of half-maximal effect; nearly all actives have a fitted effect of over 55% in size
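Chicken DT40 Tdp1-/- cells stably complemented with human TDP1 were seeded at 400 cells/well with DMSO in place of 20 nM camptothecin. After compound pinning, cells grew at least 48 hr at 37 °C; viability read by CellTiter-Glo luminescence.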
ELG1 repair inh: qHTS screen for small molecules that inhibit ELG1-dependent DNA repair in human embryonic kidney (HEK293T) cells expressing luciferase-tagged ELG1. 330,000 compounds, 2.3% hits. Potency, µM (highest dose often 46.1 µM), for the others: at the top dose activity change, negative = inhibition, actives largely listed as inhibitors. HEK293T ELG1-luciferase reporter, luminescence, 16 h; DNA damage induced by 5-fluorouridine; note: potency is the fitted concentration of half-maximal effect; nearly all actives have a fitted effect of over 55% in size
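In this reporter screen, reduction of luminescence relative to DMSO vehicle indicated activity. Compounds and 5-fluorouridine were added together to 2,000 cells per well, incubated for 16 hr at 37 °C, then developed with ONE-Glo.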
IL1B secr inh: qHTS for Inhibitors of Inflammasome Signaling: IL-1-beta AlphaLISA Primary Screen; THP-1 LPS/ATP IL-1B secretion, AlphaLISA, 16 h; active compounds read low; activity change, % at 57.5 µM; 360,000 compounds, 4.7% hits; in the data active = activity change below about -50%; inconclusive = mostly about -30% to -49%
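Secreted IL-1B measured by AlphaLISA bead assay after 16 h compound exposure of THP-1 cells; compounds (final up to 57.5 uM) added 1 h before LPS (250 ng/mL) and ATP (1.25 mM) stimulation; lower signal means less secretion.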
Active calls of the source: *; i = inactive; ? = inconclusive; . = no result shown. Unless noted, calls come from the whole dose curve; as a rule, active = well fitted curve in the direction sought with a large enough effect; inconclusive = small, poorly fitted or top-dose-only effect, or another doubt; inactive = no such curve, though single readings can be large; an effect the other way counts as inactive or inconclusive. Unless noted, % is set by controls: 0 for no effect and ±100 for the full control effect.

SMILES	DT40 TDP1 CPT	HT1080-NT tox	HT1080 IDH1KD tx	TDP1 cell noCPT	ELG1 repair inh	IL1B secr inh
COC(=O)c1ccc(NC(=O)CCS(=O)(=O)c2ccc3c(c2)NC(=O)C(C)S3)cc1 (centres undefined)	?	-1.6%	-2.4%	?	?	57.0
COc1ccc(C(=O)Nc2ccccc2C)cc1S(=O)(=O)N1CCOCC1	19.6%	24.3%	10.2%	12.8%	-3.1%	-10.9
CCOC(=O)N1CCC(NC(=O)C2CCCN(Cc3nc(-c4cccc(Cl)c4)oc3C)C2)CC1 (centres undefined)	0.82µM*	-0.7%	-7.6%	0.731µM*	9.2µM*	57.6
NC(Cc1ccc(C(F)(F)F)cc1)c1csc(NC(=O)Nc2ccccc2Cl)n1 (centres undefined)	?	14.6µM*	?	20.6µM*	.	-71.7*
CCOC(=O)[C@]12CCC=C1N(Cc1ccc(Cl)cc1Cl)C(=O)[C@H](CC(=O)N1CCOCC1)C2	?	10.1%	8.4%	20.6µM*	.	-6.5
COc1ccc(-n2c(=O)cnc3cnc(Nc4ccccc4)nc32)cc1	?	.	.	-20.0%	.	.
CC(=O)NC(Cc1c[nH]c2ccccc12)C(=O)OCC(=O)N1CCN(S(=O)(=O)c2ccc(Cl)cc2)CC1 (centres undefined)	-9.4%	-3.2%	7.8%	3.9%	.	9.9
O=c1[nH]c(C2CCN(S(=O)(=O)/C=C/c3ccccc3)CC2)nc2c1nnn2Cc1ccc(F)cc1	20.6µM*	?	-26.2%	18.4µM*	?	-54.5*
CN(C)c1ccc(/C=C/c2cnnc3ccccc23)cc1	7.08µM*	.	.	6.31µM*	.	.
O=C(O)c1ccccc1N=Nc1ccc(O)cc1	25.9µM*	?	?	14.6µM*	.	-27.6
COc1ccc(-c2cn3nc(N4CCC(C(=O)NCc5cccc(Cl)c5)CC4)sc3n2)cc1	?	.	.	-28.7%	.	.
COc1ccc(-c2nc3ccc(NS(=O)(=O)c4ccccc4)cc3o2)cc1	?	.	.	-104.9%	.	.
CCCCCCn1c(=O)n2n(c1=O)C[C@]1(OC(=O)NCc3ccccc3F)CN(S(=O)(=O)c3ccc(C)cc3)C[C@]1(O)C2	?	?	?	14.6µM*	.	-11.5
COc1ccc(N2CCN(C(=O)CN(c3ccccc3)S(=O)(=O)c3ccc(OC)cc3)CC2)cc1	?	-0.4%	-15.4%	20.6µM*	?	4.9
Oc1ccc2ccccc2c1CNc1cnc2ccccc2c1	-18.1%	5.0%	4.1%	-28.5%	?	-4.5
CC1CC(C)CN(CC(=O)c2c[nH]c3ccccc23)C1 (centres undefined)	?	-1.8%	-4.6%	23.1µM*	2.5%	-3.6
COc1ccc2nc(Nc3nc(C)c(C(C)=O)s3)sc2c1	?	-21.8%	?	16.4µM*	?	-26.9
CCOC(=O)c1c(C)[nH]c(C)c1C(=O)CSc1nc2ccccc2n1CCC#N	4.0%	-7.8%	-13.0%	-30.0%	-8.3%	0.0
CCCCNC(=O)c1ccc2c(c1)NC(=O)C(CS(=O)(=O)Cc1cccc(C)c1)N2 (centres undefined)	-14.9%	.	.	?	.	.
CN1CCN(C(=S)c2ccc(-c3cccc([N+](=O)[O-])c3)o2)CC1	-27.9%	-0.3%	-3.5%	23.1µM*	?	-23.3
COc1cc(CNc2ccc(N3CCCC3)cc2)ccc1OCc1ccccc1	1.64µM*	?	-23.8%	2.06µM*	?	-19.7
COCCNC(=O)/C(C#N)=C/c1c(N2CCN(c3ccccc3)CC2)nc2c(C)cccn2c1=O	23.1µM*	-1.3%	7.4%	?	?	71.5

Assay outcomes deposited in PubChem BioAssay by National Center for Advancing Translational Sciences (NCATS).
